Among the data in PubChem BioAssay (Tox21) are Potency values, retold here.

Each structure is given as a SMILES string. Activity calls are given as the source filed them. Entries that show only a call come without a potency. The call rests on the fitted dose curve.

In the experiment the target is Muscarinic acetylcholine receptor M1 (Homo sapiens) (UniProt P11229). Kind of experiment: Cholinergic receptor muscarinic 1 (CHRM1) small molecule agonists, cell-based qHTS assay (AID 1963589). Further: nearly all actives have a fitted effect of over 35% in size. The following applies: CHRM1-CHO cells, agonist mode, calcium flux fluorescence; series mostly up to 76.8 µM. The gist of the method: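 Stable CHRM1-CHO cells (human receptor) were incubated 18 h, dye-loaded for 1 h at 37 C and exposed to test compounds for agonist activity, with calcium-dependent fluorescence followed kinetically.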
Sequence of Muscarinic acetylcholine receptor M1 (Homo sapiens) (P11229 whole entry, looked up): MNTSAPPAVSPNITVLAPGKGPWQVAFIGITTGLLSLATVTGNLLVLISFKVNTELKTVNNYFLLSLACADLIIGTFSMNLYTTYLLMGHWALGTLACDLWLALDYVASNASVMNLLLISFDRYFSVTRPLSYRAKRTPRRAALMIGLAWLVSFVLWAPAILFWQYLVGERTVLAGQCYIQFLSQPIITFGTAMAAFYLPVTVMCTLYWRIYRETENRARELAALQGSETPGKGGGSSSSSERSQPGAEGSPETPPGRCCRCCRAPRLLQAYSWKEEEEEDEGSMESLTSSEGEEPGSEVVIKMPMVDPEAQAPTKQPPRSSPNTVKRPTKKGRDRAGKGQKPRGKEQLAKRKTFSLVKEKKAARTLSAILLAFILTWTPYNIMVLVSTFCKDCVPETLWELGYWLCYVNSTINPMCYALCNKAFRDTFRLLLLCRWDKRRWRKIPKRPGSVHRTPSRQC
A general note: qHTS replaces the single test concentration by a dilution series.
As for `CC(=O)c1ccc(Cl)c(Cl)c1Cl`, the Potency result was “inactive”. As to `O=C(O)CCC(=O)c1ccc(-c2ccccc2)cc1`, the Potency result was “inactive”. Under `O=C(Nc1ccc2c(O)c(N=Nc3ccc(N=Nc4ccc(S(=O)(=O)O)cc4)cc3)c(S(=O)(=O)O)cc2c1)c1ccccc1` stands “inactive”; under `CC(C)(C)C(=O)/C=C/c1ccc(Cl)cc1`, “inactive”. Under `OCC(O)[C@@H](O)[C@H](O)[C@H](O)CO[C@H]1O[C@H](CO)[C@@H](O)[C@H](O)[C@H]1O` (some centres undefined) stands “inactive”. The same measure for `C[C@@H](CN1CC(=O)NC(=O)C1)N1CC(=O)NC(=O)C1`: “inactive”. In the case of `Cc1ccsc1C(=CCCN1CCC[C@@H](C(=O)O)C1)c1sccc1C`, the Potency result was “inactive”. As to `CCCCCCCCCCC(=O)O`, the Potency entry is “inactive”.

On to `CCOCCOCCOC(C)=O`, for which the Potency entry is “inactive”.

Regarding `CO[Si](C)(OC)c1ccccc1`, the Potency entry is “inactive”. For the molecule `COC(=O)c1ccccc1Cl`, the Potency result is “inactive”. The same measure for `CCOC(=O)CCCCCCCCC(=O)OCC`: “inactive”; for `COc1cccc(O)c1`: “inactive”; for `[O-][n+]1cccc(CO)c1`: “inactive”. Turning to `CC1OCCC1=O` (centres undefined), the Potency entry is “inactive”.

On to `CC(C)=CCC/C(C)=C/CC/C(C)=C/CO`, for which the Potency result is “inactive”. `O=[N+]([O-])c1cc(Cl)c(Cl)c(Cl)c1Cl`: the Potency result is “inactive”.

As for `COCCOCC(OC)OC`, the Potency entry is “inactive”.

Take `ClC(Cl)(Br)Br`: the Potency entry is “inactive”. The same measure for `N[C@H]1CN(c2c(F)cc3c(=O)c(C(=O)O)cn(C4C[C@H]4F)c3c2Cl)CC12CC2` (some centres undefined): “inactive”; for `CCC(=O)c1cccc(Cl)c1`: “inactive”. The same measure for `CN(C)CCOC1=Cc2ccccc2Sc2ccc(Cl)cc21`: “inactive”; for `COc1cc2nc(Cl)nc(N)c2cc1OC`: “inactive”.

Take `O=C1CCCc2c(O)cccc21`: the Potency entry is “inactive”.
